Among the data in PubChem BioAssay (EPA / NIEHS) are outcome and AC50 values, retold here.

Activity calls are given as the source filed them. How the source made its calls: active means hit-call score of the fitted dose curve at least 0.9, where 1 is the maximum; inactive means score below 0.9.

The assay in a line: BSK_CASM3C_Proliferation: Cell Proliferation Assessment in the BioMAP Diversity Plus: CASM3C Assay (AID 2283047).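 Further: sulforhodamine B total protein stain as relative cell number at 560 nm; sub-confluent cells exposed 48 h before staining; fitted both ways against DMSO so gain or loss of cell number.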 Conditions: primary human coronary artery smooth muscle cells.
In the case of `CCN(Cc1cccc(S(=O)(=O)O)c1)c1ccc(C(=C2C=CC(=[N+](CC)Cc3cccc(S(=O)(=O)O)c3)C=C2)c2ccccc2S(=O)(=O)[O-])cc1`, the outcome was inactive. With `CCCCOC(=O)CC(CC(=O)OCCCC)(OC(C)=O)C(=O)OCCCC`, the result was inactive.

What is called AC50 is the concentration giving half of the maximal activity seen. Consider `O=c1c(-c2ccc(O)cc2)coc2cc(O)cc(O)c12`, for which the AC50 is 11.7 µM (active). Same read-out and setting: then `CN(C)C(=O)C1(N2CCCCC2)CCN(CC[C@@]2(c3ccc(Cl)c(Cl)c3)CN(C(=O)c3ccccc3)CCO2)CC1`, with 15.7 µM (active).

With `CCCCOC(=O)c1ccc(O)cc1`, the outcome was inactive.

`O=C1CCC(C2CCCCC2)CC1`: the outcome was inactive. Regarding `CCO[Si](CCCNC(N)=O)(OCC)OCC`, the result was inactive. Consider `CCCCCCCCCCCCO`, for which the AC50 is 32.6 µM (active).

Turning to `C[C@]12CC[C@@H]3c4ccc(O)cc4CC[C@H]3[C@@H]1CCC2=O`, the result was inactive. As to `CC/C(=C(/CC)c1ccc(O)cc1)c1ccc(O)cc1`, the half-maximal activity concentration (AC50) is 20 µM (active).

In the case of `CCCCCc1ccc(N)cc1`, the result was inactive.

As for `CN1C(=O)CC[C@H]1c1cccnc1`, the result was inactive. For `O=C(O)Cc1cc(I)c(Oc2ccc(O)c(I)c2)c(I)c1`, the result was inactive. For `CCCCCCCCCCCC[N+](C)(C)C`, the AC50 was 12.9 µM (active). `CCCCCCCCCC(=O)O`: the outcome was inactive. Take `Cc1cc(F)ccc1-c1cc(N2CC[C@@H](O)[C@H]2CO)ncc1N(C)C(=O)C(C)(C)c1cc(C(F)(F)F)cc(C(F)(F)F)c1`: the AC50 was 28.3 µM (active). Take `CC(C)(C)c1csc(-c2cc3cc(OCc4ccccc4CC(=O)O)ccc3o2)n1`: the AC50 is 34 µM (active). As for `CC(=O)N1CCN(c2ccc(OC[C@H]3CO[C@](Cn4ccnc4)(c4ccc(Cl)cc4Cl)O3)cc2)CC1`, the concentration at half-maximal activity (AC50) was 28 µM (active).

For the molecule `CN(C)c1ccc(C(=C2C=CC(=[N+](C)C)C=C2)c2ccc(N(C)C)cc2)cc1`, the concentration at half-maximal activity (AC50) is 2.06 µM (active). As for `O=C(Nc1ccc(Cl)cc1)Nc1ccc(Cl)c(Cl)c1`, the AC50 is 5 µM (active). With `CCCCCCCCN(C)CCCCCCCC`, the outcome was inactive. Turning to `c1ccc2ccccc2c1`, the outcome was inactive. For `CCCCCCCCCCCO`, the AC50 was 33.5 µM (active). The same measure, in the same setting: with `CC[C@@H]1C[C@H](N(Cc2cc(C(F)(F)F)cc(C(F)(F)F)c2)C(C)=O)c2cc(C(F)(F)F)ccc2N1C(=O)OC(C)C` the figure was 1.37 µM (active). As to `CCCCCCCC[Si](OCC)(OCC)OCC`, the AC50 was 35.4 µM (active). Regarding `O=C(OCCCCCCOC(=O)c1ccccc1)c1ccccc1`, the outcome was inactive. Consider `COCC(C)OCC(C)OCC(C)O` (stereo not drawn), for which the result was inactive.

As to `Cc1oc2c(NC(=O)c3c(Cl)cccc3Cl)cccc2c1C(C)(C)O`, the AC50 was 20 µM (active). In the case of `Clc1cc(Cl)c2c(c1)N=C1CCCCCN1C2`, the outcome was inactive. Consider `O=C(O)Cn1c(=O)n(Cc2ccc(Br)cc2F)c(=O)c2ccc(Cl)cc21`, for which the result was inactive.

Regarding `Oc1ccccc1`, the result was inactive.

For `OC12N=C(c3ccccc3)SC1Cc1cc(Cl)ccc12` (stereo not drawn), the AC50 is 30.1 µM (active). Regarding `Cc1ccc(C(C)C)cc1`, the result was inactive. With `Cc1cn([C@H]2C[C@H](N=[N+]=[N-])[C@@H](CO)O2)c(=O)[nH]c1=O`, the outcome was inactive. For the molecule `NC(=O)c1nc(-c2cccc(-c3cc(F)ccc3OCC(F)(F)C(F)(F)F)c2)n[nH]1`, the AC50 is 31.4 µM (active). `CCCOC(=O)c1cc(O)c(O)c(O)c1`: the AC50 is 6.82 µM (active). The same measure, in the same setting: with `O=CCCCC=O` the figure was 23.5 µM (active); with `COc1cc(C(=O)NC2CCN(C)CC2)ccc1Nc1ncc2c(n1)N(C1CCCC1)CC(F)(F)C(=O)N2C`, 1.67 µM (active).
